Measurements as given in the supplement of paper PMC3545927.
The other results are listed elsewhere or left out. How many sequences the whole screen found active is unknown.

Biological target: furin, P09958
Experiment: furin cleavage Z-score vs untreated control; higher = more cleavage, active = 3.5 or more, inactive = 1 or less, 8 variable residues between constant flanks
How it was run: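 In 50 mM HEPES pH 7.5 with CaCl2 and NaCl, purified furin was incubated with bead-anchored 8-mer peptide–cDNA fusions at 1:10 enzyme:substrate in 0.01 ml. Incubation times were 7.5, 15 and 30 min. DNA set free by cleavage was adapter-tagged by PCR and sequenced, with read counts taken as abundance. Log counts relative to furin-free reactions, after lowess adjustment and median absolute deviation scaling, form the cleavage Z-score.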

Sequence of furin, P09958 (P09958 whole entry): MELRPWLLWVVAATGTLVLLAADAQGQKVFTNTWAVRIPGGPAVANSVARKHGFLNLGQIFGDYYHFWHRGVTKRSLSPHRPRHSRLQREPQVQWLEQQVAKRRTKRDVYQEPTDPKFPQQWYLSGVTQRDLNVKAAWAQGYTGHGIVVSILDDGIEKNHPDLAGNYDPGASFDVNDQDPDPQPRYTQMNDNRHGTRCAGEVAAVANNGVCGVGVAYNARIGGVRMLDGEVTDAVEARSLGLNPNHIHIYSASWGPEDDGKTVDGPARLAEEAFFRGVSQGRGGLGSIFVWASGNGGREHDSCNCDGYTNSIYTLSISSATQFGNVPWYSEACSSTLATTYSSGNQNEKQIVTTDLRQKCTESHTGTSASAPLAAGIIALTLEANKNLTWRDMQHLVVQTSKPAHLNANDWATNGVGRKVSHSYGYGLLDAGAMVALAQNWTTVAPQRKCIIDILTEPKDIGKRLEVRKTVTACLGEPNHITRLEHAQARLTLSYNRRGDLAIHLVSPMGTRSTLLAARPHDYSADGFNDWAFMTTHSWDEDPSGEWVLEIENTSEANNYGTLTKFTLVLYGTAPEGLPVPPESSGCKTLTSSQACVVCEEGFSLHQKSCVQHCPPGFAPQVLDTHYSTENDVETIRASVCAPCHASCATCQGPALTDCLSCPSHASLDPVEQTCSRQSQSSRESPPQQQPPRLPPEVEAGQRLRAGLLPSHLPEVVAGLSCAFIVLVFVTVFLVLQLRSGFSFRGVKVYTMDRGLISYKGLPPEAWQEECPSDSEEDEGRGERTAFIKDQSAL

Sequence	furin cleavage Z-score (7.5 min)	furin cleavage Z-score (15 min)	furin cleavage Z-score (30 min)
CAEVMTSTWVAGNASASA [HC2186]	-0.944 (inactive)	-0.894 (inactive)	-0.0736 (inactive)
CALDQAETAGAGNASASA [HC827]	0.305 (inactive)	0.588 (inactive)	0.353 (inactive)
CAEVGCHRPSAGNASASA [HC2356]	0.279 (inactive)	0.829 (inactive)	0.483 (inactive)
CAALVTPCAAAGNASASA [HC1375]	-0.826 (inactive)	-0.333 (inactive)	-1.48 (inactive)
CATIPCSGSWAGNASASA [HC1844]	-0.402 (inactive)	-1.52 (inactive)	-0.285 (inactive)
CAVSVRRKRQAGNASASA [FS-516]	11.2 (active)	12.2 (active)	9.86 (active)
CAPRLRRKRQAGNASASA [FS-1243]	10.3 (active)	9.75 (active)	8.73 (active)
CASPSVRKRQAGNASASA [FS-1084]	1.65	1.54	0.547 (inactive)
CAGKKRRPVKAGNASASA [DV1]	0.52 (inactive)	1.23	0.39 (inactive)
CAFTSRFKRQAGNASASA [FS-420]	10.7 (active)	10.3 (active)	8.02 (active)
CAGKSRRKRQAGNASASA [FS-1328]	11.6 (active)	12.5 (active)	8.34 (active)
CATTPWSGSWAGNASASA [HC47]	-0.899 (inactive)	-0.0349 (inactive)	-1.02 (inactive)
CAVICCSMSYAGNASASA [HC2004]	-1.33 (inactive)	-0.628 (inactive)	0.99 (inactive)
CANQVEGEVQAGNASASA [HC687]	-1.48 (inactive)	-0.19 (inactive)	-1.34 (inactive)
CAEKSRAKRQAGNASASA [FS-231]	9.72 (active)	8.1 (active)	6.51 (active)
CARVPCHRPSAGNASASA [HC2313]	-0.0296 (inactive)	0.363 (inactive)	-0.117 (inactive)
CAQKVRPRRWAGNASASA [FS-80]	9.9 (active)	11.7 (active)	9.5 (active)
CAFRNRNQRIAGNASASA [FS-235]	-0.28 (inactive)	-1.55 (inactive)	0.794 (inactive)
CAFRVRSRRWAGNASASA [FS-328]	8.66 (active)	9.61 (active)	9.2 (active)
CAQKDRARRPAGNASASA [FS-1605]	0.51 (inactive)	-1.09 (inactive)	0.363 (inactive)
CARDVRSRRPAGNASASA [FS-1393]	0.0934 (inactive)	0.513 (inactive)	0.621 (inactive)
CAPKSPPVPPAGNASASA [HC1320]	-0.644 (inactive)	0.94 (inactive)	-0.0681 (inactive)

Sequence	furin cleavage Z-score (7.5 min)	furin cleavage Z-score (15 min)	furin cleavage Z-score (30 min)
CALRKLGVPPAGNASASA [HC1615]	0.313 (inactive)	0.845 (inactive)	0.629 (inactive)
CAGLKRSVSRAGNASASA [FS-2477]	-0.266 (inactive)	-1.67 (inactive)	0.712 (inactive)
CAKIKRSVSPAGNASASA [FS-2247]	4.13 (active)	3.63 (active)	4.32 (active)
CAKAKRSVPPAGNASASA [FS-2540]	9.65 (active)	9.24 (active)	7.46 (active)
CAPLKRSVSLAGNASASA [FS-2876]	0.317 (inactive)	2.22	2.88
CAQNVQLINTAGNASASA [HC365]	-0.00687 (inactive)	0.24 (inactive)	0.289 (inactive)
CAEVPCHRPSAGNASASA [HC2312]	0.893 (inactive)	0.385 (inactive)	0.669 (inactive)
CAHAYRHRRLAGNASASA [FS-1531]	0.687 (inactive)	2.16	3.53 (active)
CACTCGSSDLAGNASASA [HC722]	-1.16 (inactive)	-3.51 (inactive)	-0.486 (inactive)
CAHAYRPGRRAGNASASA [FS-247]	-0.291 (inactive)	-0.643 (inactive)	1.65
CAALCRHRRLAGNASASA [FS-154]	4.73 (active)	5.6 (active)	6.55 (active)
CAGIMHTRCHAGNASASA [HC1172]	1.75	2.22	0.438 (inactive)
CARATRKIGIAGNASASA [FS-2132]	-0.496 (inactive)	-1.56 (inactive)	-0.101 (inactive)
CARASRNKRPAGNASASA [FS-1559]	0.256 (inactive)	-0.194 (inactive)	0.132 (inactive)
CACPRRAKRRAGNASASA [FS-119]	4.82 (active)	4.82 (active)	5.05 (active)
CARASRAKRRAGNASASA [FS-1477]	11.9 (active)	12.4 (active)	8.04 (active)
CARASRGGGGAGNASASA [FS-2891]	-0.8 (inactive)	-0.464 (inactive)	-0.232 (inactive)
CARASRSIRIAGNASASA [FS-2893]	3.6 (active)	6.75 (active)	7.27 (active)
CAEVPCHKPSAGNASASA [HC2374]	0.115 (inactive)	1	-0.202 (inactive)
CADFMEECSQAGNASASA [HC1807]	0.00727 (inactive)	-0.301 (inactive)	-1.48 (inactive)
CAMCAVHPTLAGNASASA [HC599]	-1.6 (inactive)	-0.0857 (inactive)	-0.861 (inactive)
CAFYGKAIPLAGNASASA [HC848]	0.497 (inactive)	-0.506 (inactive)	-2.2 (inactive)
